PP1 inh: PP1-alpha phosphatase inhibitors, primary screen, counter-screen for PP5 inhibitor project, biochemical, fluorescence, OMFP substrate, single point | actives 0.9% (n = 320,000) | purified PP1alpha | inhibition, % at 6.7 µM | Serine/threonine-protein phosphatase PP1-alpha catalytic subunit (Homo sapiens), P62136;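 active means inhibition above the mean inhibition of all tested compounds plus 3 SD, computed separately for each screening campaign, cut at about 15% in these data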
Target sequence (P62136 whole entry, looked up): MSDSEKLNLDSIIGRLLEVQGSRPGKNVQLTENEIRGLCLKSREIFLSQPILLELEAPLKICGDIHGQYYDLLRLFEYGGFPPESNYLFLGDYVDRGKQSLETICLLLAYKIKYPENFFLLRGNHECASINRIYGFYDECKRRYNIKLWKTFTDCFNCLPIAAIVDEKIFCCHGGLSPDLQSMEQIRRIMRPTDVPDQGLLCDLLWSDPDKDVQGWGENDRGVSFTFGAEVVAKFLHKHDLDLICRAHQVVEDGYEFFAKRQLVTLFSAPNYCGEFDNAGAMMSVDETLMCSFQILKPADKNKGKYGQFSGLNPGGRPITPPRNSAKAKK
Calb FLC: C. albicans growth inhibition with fluconazole, primary screen, CaCi-2 strain, Alamar Blue fluorescence; C. albicans CaCi-2 (fluconazole-resistant clinical isolate) + fluconazole, 48 h; growth inhibition, % (no concentration beside the values); actives 0.57% (n = 300,000);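 active means growth inhibition above about 58% in most replicates, limit read from the data, passing the limit was not always enough; inconclusive means exactly half the replicates above a set limit; inactive means most replicates below a set limit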;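 further: all wells also contain fluconazole at 8 µg/ml as a sub-toxic cotreatment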
CSC inhib: cancer stem cell viability inhibitors, primary screen, luminescence; actives 1.1% (n = 300,000); cancer stem cell-like cells viability; inhibition, % at 7.5 µM; in the data active means inhibition above about 75%; inconclusive means no clear call, values can overlap the other calls; tested in HMLE shEcad cells
PP5 inh: PP5 phosphatase inhibitors, primary screen, biochemical, fluorescence | AID 1987, 2009 | purified PP5c, OMFP substrate fluorescence | actives 0.18% (n = 320,000) | Serine/threonine-protein phosphatase 5 (Homo sapiens), P53041 | inhibition, % at 6.7 µM;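 active means inhibition above the campaign's mean inhibition across all tested compounds plus 3 SD, cut at about 9.5% in these data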
ALR H2O2 inh: inhibitors of human ALR sulfhydryl oxidase, primary screen, biochemical, H2O2 detection, HRP-luminol luminescence, single point | FAD-linked sulfhydryl oxidase ALR (Homo sapiens), P55789 | purified ALR, DTT oxidation | inhibition, % (test concentration not listed) | actives 3.8% (n = 290,000) | AID 485317, 2010;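 active means mean replicate inhibition above about 79%, with every replicate also reaching it, limit read from the data; inconclusive means only one of the two criteria met; inactive means mean below limit and not every replicate reaching it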
Target sequence (P55789 whole entry, looked up): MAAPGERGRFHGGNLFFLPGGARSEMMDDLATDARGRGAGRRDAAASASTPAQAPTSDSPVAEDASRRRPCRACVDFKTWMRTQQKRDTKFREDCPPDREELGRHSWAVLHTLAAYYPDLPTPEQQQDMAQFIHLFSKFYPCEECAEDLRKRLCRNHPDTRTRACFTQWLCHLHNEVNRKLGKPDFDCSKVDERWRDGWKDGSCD
Large screens that a line does not name were inactive. Only some compounds are listed: those with a hit (about 5.4% of all), similar ones and a draw of the others.

O=C(Nc1ccc2c(c1)C(=O)OC2)c1ccc(Cl)cc1Cl	none
CCCCn1c(SCC(=O)c2ccc(O)c(O)c2)nc2ccsc2c1=O	Calb FLC 107 (no result: ALR H2O2 inh)
COc1ccc(NC2CCCN(C(=O)c3ccccc3N3CCOCC3)C2)cc1OC (stereo not given)	ALR H2O2 inh 97.8
O=C(Nc1ccc(NC(=O)c2cccs2)c(Cl)c1)c1ccco1	none
Cc1ccc(-c2nc(-c3ccccn3)sc2CC(=O)O)cc1	ALR H2O2 inh 99.4
C(=N\N(c1ccccc1)c1ccccc1)/c1ccccn1	none
C=CCN(c1ccccc1)S(=O)(=O)c1cccc(C(=O)Nc2nnc(SCC)s2)c1	none
CCOC(=O)c1sc(NC(=O)Nc2ccccc2)cc1C	Calb FLC inconclusive (no result: ALR H2O2 inh)
O=C(c1ccccc1F)N1CCN(Cc2ccccc2F)CC1	none
N#Cc1c(C(F)(F)F)cc(-c2ccco2)nc1SCc1ccccn1	none
CC(C)CC(NC(=O)C(NC(=O)C(Cc1ccc(OCc2ccccc2)cc1)NC(=O)OC(C)(C)C)C(C)C)C(N)=O (stereo not given)	CSC inhib 137.7
COc1ccc(CN=Cc2c(O)[nH]c3ccccc23)cc1	ALR H2O2 inh 99
COc1ccc(S(=O)(=O)NCc2cccs2)cc1	none
Cc1nc(-c2ccccn2)nc(SCC(=O)c2ccccc2)c1Cl	PP1 inh 15.3
COc1ccc(CCNC(=O)COC(=O)CCC(=O)c2ccc(F)cc2)cc1	ALR H2O2 inh 84.6
CC(=O)Nc1ccccc1-c1nc2ccc(C(=O)N3CCN(c4cc(C)ccc4C)CC3)cc2[nH]c1=O	none
O=C(CCCl)N(Cc1nc2ccccc2c(=O)[nH]1)Cc1cccs1	Calb FLC 56
COc1ccc(CCNC(=O)C2CCN(S(=O)(=O)c3ccc(OC)c(OC)c3)CC2)cc1	none
COc1cc2nc(N3CCNCC3)nc(N)c2cc1OC	Calb FLC inconclusive
O=C(CN1CCOCC1)Nc1nc(-c2ccc(Cl)cc2)cs1	none (no result: CSC inhib, ALR H2O2 inh)
Cc1cc(SCC(=O)OC(C)C(=O)N(C)c2ccccc2)nc2ccccc12 (stereo not given)	none
O=[N+]([O-])c1ccc(CN2CCC(Cc3ccccc3)CC2)cc1	none (no result: PP1 inh, PP5 inh)
Cc1cc(N/N=C/c2ccc(O)cc2O)nc(-n2nc(C)cc2C)n1	PP1 inh 16 (no result: ALR H2O2 inh)
NC(=O)c1c(NC(=O)c2ccco2)sc2c1CCC2	Calb FLC 92
Cc1n[nH]c(=S)n1/N=C/c1ccc(-c2ccc(Cl)cc2)o1	none
O=C(C1CCC(CNS(=O)(=O)c2cccs2)CC1)N1CCN(c2ccc(F)cc2)CC1 (stereo not given)	none
O=C(Nc1ccc(CN2CCOCC2)cc1)c1cc2ccccc2o1	Calb FLC inconclusive
CCCc1nc2oc3ccccc3c(=O)c2c(=O)n1CCCOC	none
O=C(Cc1ccc2c(c1)OCCO2)c1c(O)cc(O)cc1O	none
Nc1nc(-c2ccc(Cl)cc2)cc(C(F)(F)F)n1	none
O=C(Oc1ccc(/C=N/O)cc1)c1ccccc1	ALR H2O2 inh 89.1
Cc1ccc(OCC(=O)NNC(=O)CCC(=O)NCc2ccccc2)cc1	none
CCOc1ccc(N2CC(C(=O)Nc3ccccc3OC)CC2=O)cc1 (stereo not given)	none
Cc1c(CCC(=O)O)c(=O)oc2cc3occ(-c4ccc(F)cc4)c3cc12	ALR H2O2 inh 97.5
CC(C)c1nc(N2CCOCC2)c(C#N)c2c1CCCC2	none (no result: ALR H2O2 inh)
CNC(=O)Nc1cc(C(F)(F)F)cc(C(F)(F)F)c1	Calb FLC 86
CN(C)c1ccc(NC(N)=S)cc1	ALR H2O2 inh 98.8
CCOc1cc(/C=C2\SC(=O)N(c3ccc(O)cc3)C2=O)ccc1O	ALR H2O2 inh inconclusive
Cc1ccc(/C=C2\C(=N)N3N=C(CC(=O)N4CCCCC4)SC3=NC2=O)cc1	none
COc1ccccc1CNC(=O)CSC1=NCCS1	ALR H2O2 inh 99
COc1ccc(N2CCN(C(=O)CCNC(=O)c3ccc(C(C)(C)C)cc3)CC2)cc1	ALR H2O2 inh 86.4
COc1ccc(NC(=O)c2cccc(-c3ccc(O)cc3)c2)cn1	CSC inhib 86, ALR H2O2 inh inconclusive
CCc1nc(SCC(=O)N2CCCC2)c2ccccc2n1	ALR H2O2 inh 92
COc1ccc(CN(CCN(C)C)c2ccccn2)cc1	none (no result: Calb FLC)
Cc1c(C(=O)Nc2ccc(S(=O)(=O)Nc3ncccn3)cc2)oc2ccc(Cl)cc12	none
COC(=O)CCS(=O)(=O)c1cc(Cl)ccc1Cl	ALR H2O2 inh 95.4
Cc1cc(C(=O)c2cccs2)c(N)s1	ALR H2O2 inh 99
C=CCn1c(N)cc(=O)nc1SCC(=O)Nc1ccc(C(=O)OCC)cc1	ALR H2O2 inh 99
Cc1cc(NC(=O)CN2C(=O)NC(C)(c3ccc(OC(F)F)cc3)C2=O)no1 (stereo not given)	none
CC(C)c1ccc(NC2CCCN(C(=O)c3ccc(N4CCOCC4)cc3)C2)cc1 (stereo not given)	ALR H2O2 inh 98
CN1CCN(C2Cc3cc(Cl)ccc3Sc3cc(F)ccc32)CC1 (stereo not given)	CSC inhib 101
Cc1ccc(C(O)P(=O)(OC2CCCCC2)OC2CCCCC2)cc1 (stereo not given)	none
O=C(N/N=C/c1ccccc1C(=O)O)c1ccc(COc2cccc3cccnc23)cc1	none
CS(=O)(=O)N(CC(=O)NC1CCCCC1)c1cccc(F)c1	none
CC(=O)N1CCN(c2ncnc3sc(-c4ccccc4)cc23)CC1	none (no result: ALR H2O2 inh)
Cn1c(SCC(=O)Nc2ccccc2)nc(O)cc1=O	ALR H2O2 inh 99 (no result: CSC inhib)
Cc1ccc(NC(=O)COC(=O)c2c(-c3ccccc3)noc2C)cc1	none (no result: Calb FLC)
O=C1CCCC/C1=N\Nc1ccc(OCc2ccccc2)cc1	Calb FLC inconclusive, ALR H2O2 inh 99
CC(=O)Nc1ccc(NC(=O)/C(=C/c2ccco2)NC(=O)c2ccccc2)cc1	none
O=C(c1ccncc1)c1ccc(N2CCN(C3CC(=O)N(Cc4cccs4)C3=O)CC2)cc1 (stereo not given)	none (no result: ALR H2O2 inh)
CCCOC(=O)c1ccc(Oc2cn[nH]c2-c2ccc(OC)cc2O)cc1	CSC inhib 104
Cc1cc(CNC(=O)Nc2ccc3c(c2)OCO3)nn1C	none
CC(=O)N1C(=O)c2cccc3cccc(c23)C(=O)N1C(C)=O	none
CCn1c(-c2ccc(Cl)cc2)n[nH]c1=S	ALR H2O2 inh 97.7
CC(=O)Nc1ccc(NC(=O)CSc2nnnn2-c2ccc3c(c2)OCCO3)cc1	none
O=C(c1cnn2c1NC(c1ccc(Br)cc1)CC2C(F)(F)F)N1CCN2CCCC2C1 (stereo not given)	CSC inhib 80.3
O=C(Cc1ccc(Cl)cc1)Nc1ccc(Br)cc1	Calb FLC 42
CC(C)c1ccc(/C=c2\sc3nc(-c4ccncc4)nn3c2=O)cc1	ALR H2O2 inh 87
Cc1cccc(NC(=O)CNC(=O)c2ccc(-n3cncn3)c([N+](=O)[O-])c2)c1C	none (no result: ALR H2O2 inh)
O=C(Nc1ccccc1)C1CC2CCC1C2 (stereo not given)	none
O=C(CSCc1cnn(-c2ccccc2)c1-n1cccc1)NCc1ccccn1	ALR H2O2 inh 81

Assay outcomes deposited in PubChem BioAssay by several laboratories.
